# PubChem BioAssay (NCI)
# About 79,000 compounds went through this panel and 15% of them were active in at least one assay; those are over-represented in the sample as a whole. Active and inactive are the calls of the source. Rule as the data show it: active = growth inhibition above about 70%; inactive = the rest.
# Assay: NCI Yeast Anticancer Drug Screen. Data for the mlh1 rad18 strain (AID 175)
# Conditions: S. cerevisiae mlh1 rad18 strain growth inhibition; at 5.0 µM (retest, dose inferred, filed as 0.5); stronger effect = higher value
# Method in brief: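 Vehicle-treated cultures served as the reference for growth inhibition in a yeast strain carrying DNA damage repair alterations exposed to each compound.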
row,Structure (SMILES),growth inhibition
1,CCNC(=O)COc1ccc(Cl)cc1Cl,8% (inactive)
2,CCN1CCC(O)(/C=C/c2ccc(Cl)c(Cl)c2)C(C(=O)/C=C/c2ccc(Cl)c(Cl)c2)C1 (centres undefined),99% (active)
3,Nc1ccc(-c2ccc(N)cc2S(=O)(=O)O)c(S(=O)(=O)O)c1,-7% (inactive)
4,COc1ccc2c(c1)CCc1c(-c3noc4c3CCc3cc(OC)ccc3-4)noc1-2,-2% (inactive)
5,Cc1ccc(NC(=S)N(CCC#N)C2CCCCC2)cc1C,-27% (inactive)
6,COc1ccc2c(c1)CC1c3c(ccc(OC)c3O)CC2N1C (centres undefined),-55% (inactive)
7,CCN(CC)CCCC(C)Nc1c2ccccc2nc2c(C)cc(Br)cc12 (centres undefined),8% (inactive)
8,O=C(O)c1cc2ccc3cccc4ccc(c1)c2c34,9% (inactive)
9,CCOC(=O)NC(=S)Nc1ccsc1,-7% (inactive)
10,CC(C)CCC(C)(C)c1cc(O)ccc1O,35% (inactive)
11,COc1ccc(C(c2cc3c(cc2O)OCO3)N2CCOCC2)c(OC)c1OC (centres undefined),2% (inactive)
12,CCOC(=O)C1=C(C)NC(C)=C(C(=O)OCC)C1c1c(-c2ccccc2)noc1C,2% (inactive)
13,O=C(CCl)Oc1ccc(Sc2ccc(OC(=O)CCl)cc2)cc1,7% (inactive)
14,Nc1ccc2[nH]c3ccccc3c2c1,0% (inactive)
